The text below walks through data of PubChem BioAssay (NCI).

About 79,000 compounds went through this panel and 15% of them were active in at least one assay; those are over-represented in the sample as a whole. Values without a mark were called inactive. The source made the active and inactive calls. No stated cut-off is given here; in the data, active means growth inhibition above about 70%; inactive means the rest.

Test [1] is described as follows: NCI Yeast Anticancer Drug Screen. Data for the rad50 strain (AID 155).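 Further: 0% = growth of vehicle-only cultures of the same strain.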 Conditions: S. cerevisiae rad50 strain growth inhibition; at 50.0 µM; hits give high values. Put shortly: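 Readout: growth inhibition relative to vehicle-treated cultures. Compound exposure was carried out in a genetically defined yeast strain deficient in DNA damage repair.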
A short description of test [2]: NCI Yeast Anticancer Drug Screen. Data for the mec2-1 strain (AID 157). Conditions: S. cerevisiae mec2-1 strain, at 50.0 µM, hits give high values. Put shortly:
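Cells of the genetically defined mec2-1 yeast strain are incubated with test compound. Inhibition of growth is calculated against vehicle-treated controls.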

Test [3] is described as follows: NCI Yeast Anticancer Drug Screen. Data for the sgs1 mgt1 strain (AID 161).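 Further: 0% = growth of cultures given vehicle only.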 Conditions: S. cerevisiae sgs1 mgt1 strain, at 50.0 µM, hits give high values. In a few lines:
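Inhibition of yeast growth, normalised to vehicle-treated controls, is reported for a strain bearing genetic alterations in DNA damage repair.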

Test [4] in a line: NCI Yeast Anticancer Drug Screen. Data for the cln2 rad14 strain (AID 165).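 Further: 0% = growth equal to vehicle treated cultures.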 The note with it: S. cerevisiae cln2 rad14 strain, at 50.0 µM, hits give high values. Put shortly:
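The screen exposed genetically defined yeast (cln2 rad14) to test compounds and scored growth inhibition relative to vehicle-treated controls.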

The nature of test [5]: NCI Yeast Anticancer Drug Screen. Data for the bub3 strain (AID 167). The note with it: S. cerevisiae bub3 mutant strain, at 50.0 µM, hits give high values. Put shortly:
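Readout: yeast growth inhibition, expressed relative to vehicle-only wells. The test organism is a mutant strain from a panel with lesions in DNA repair or checkpoint genes.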

A short description of test [6]: NCI Yeast Anticancer Drug Screen. Data for the mlh1 rad18 strain (AID 175). The note with it: S. cerevisiae mlh1 rad18 strain growth inhibition; at 50.0 µM; hits give high values. In a few lines:
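Compound-treated yeast growth, normalised to vehicle controls. Strain bears defined DNA repair mutations.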

As to `Oc1ccccc1C=Nc1ccc(Cl)cc1`, the growth inhibition in test [1] was -1.35%; in test [2] it was 3.6%; in test [3], -5.5%; in test [4] it was -12.7%; in test [5] it was -21.6%; in test [6], 6.85%.
For the compound `CN(C/C=C/CN(C)C(=S)Nc1ccccc1)C(=S)Nc1ccccc1`, the growth inhibition in test [1] was -19.1%; in test [2], 13.1%; in test [3], -20.5%; in test [4], -2.65%; in test [5] it was 2.85%; in test [6], 5.65%.
For the compound `COc1ccc(-c2cc(-c3ccccc3)n(-c3ccccc3)n2)cc1`, the growth inhibition is -0.9% in test [1]; 15.1% in test [2]; 7.2% in test [3]; -2.85% in test [4]; 0.8% in test [5]; -15.4% in test [6].
On to `CCC/C(=N/NC(=O)C(N)=O)C(CC)C(=O)CCC(=O)N(Cc1ccccc1)Cc1ccccc1` (stereo unspecified), for which the growth inhibition was -17.6% in test [1]; -15.6% in test [2]; -26.6% in test [3]; 10.8% in test [4]; -10.4% in test [5]; -21.3% in test [6].
With `CCNC1=C(OC)C(=O)C(NCC)=C(OC)C1=O`, the growth inhibition in test [1] is -6.2%; in test [2], 7.25%; in test [3] it was 2.6%; in test [4] it was -33.6%; in test [5], 5.3%; in test [6], -5.8%.
For `Cc1ccc(C2=C(c3ccc(C)cc3)CS(=O)(=O)C2)cc1`, the growth inhibition in test [1] is 22.2%; in test [2], -5.55%; in test [3], -0.4%; in test [4], -6%; in test [5], -18.8%; in test [6], -26.1%.
For the compound `CN(c1ccccc1)c1nc(=[N+](C)C)ss1`, the growth inhibition was 35.4% in test [1]; 26.5% in test [2]; 17% in test [3]; 24.1% in test [4]; 4.3% in test [5]; 31.8% in test [6].
For the compound `COC(=O)C1=C(C(=O)OC)C2(C(=O)OC)OC1(OC)C(C1(C(=O)OC)C(C(=O)OC)=C1C(=O)OC)=C2C(=O)OC` (stereo unspecified), the growth inhibition was 16% in test [1]; 14.2% in test [2]; 8.9% in test [3]; 16.1% in test [4]; 1.25% in test [5]; 9.7% in test [6].
With `O=[N+]([O-])c1ccc(SC2=NCCCN2C2CCCCC2)c(Cl)c1`, the growth inhibition was -0.1% in test [1]; -13.9% in test [2]; 12.8% in test [3]; 13.8% in test [4]; 12.6% in test [5]; -9% in test [6].
`CNC(=O)N(C)c1cc(N(C)C)nc(OC)n1`: the growth inhibition in test [1] is -16.4%; in test [2], -34.6%; in test [3], -19.4%; in test [4] it was -9.4%; in test [5] it was -20.8%; in test [6], -23.4%.
Consider `C=CCNC(=O)OCCCl`, for which the growth inhibition is 6% in test [1]; -1.45% in test [2]; -9.6% in test [3]; 5.95% in test [4]; -4.5% in test [5]; 15.1% in test [6].
With `Nc1nc(-c2cccc(S(=O)(=O)O)c2)c([N+](=O)[O-])c(=O)[nH]1`, the growth inhibition in test [1] was -10%; in test [2], -8.05%; in test [3], -15.7%; in test [4], 10.2%; in test [5], -24.6%; in test [6], 17.6%.
Consider `CCOC(=O)CC(C)C(Br)(C(=O)OCC)C(=O)OCC` (stereo unspecified), for which the growth inhibition was 47.5% in test [1]; 93.5% (active) in test [2]; 89.4% (active) in test [3]; 20.5% in test [4]; 93.4% (active) in test [5]; 95.4% (active) in test [6].
Turning to `O=C1Cc2nc3ccccc3nc2CC(=O)c2ccccc21`, the growth inhibition in test [1] is 4.9%; in test [2] it was 10.9%; in test [3], 9.35%; in test [4] it was -19.9%; in test [5] it was -12.1%; in test [6], 13.3%.
On to `CC1NC(=O)c2c(-c3ccccc3)nn(-c3ccccc3)c2NC1=O` (stereo unspecified), for which the growth inhibition in test [1] is 1.35%; in test [2], -2.4%; in test [3] it was 11.8%; in test [4], -3.85%; in test [5], 3.15%; in test [6], -33.2%.
Consider `O=c1c[n+]([O-])c2ccccc2n1O`, for which the growth inhibition is 10.8% in test [1]; -3.75% in test [2]; 3.75% in test [3]; -27.1% in test [4]; -5.7% in test [5]; 11.8% in test [6].
For the compound `COc1ccc2nc3cc([N+](=O)[O-])ccc3c(Nc3ccc(S(=O)(=O)N=C(N)N)cc3)c2c1`, the growth inhibition in test [1] is 59.8%; in test [2], 21.8%; in test [3], 48.5%; in test [4], 12.8%; in test [5], 38.8%; in test [6], 53.9%.
As to `NC(Cc1ccc(O)c(O)c1)C(=O)OCc1ccccc1` (stereo unspecified), the growth inhibition in test [1] was 67.6%; in test [2], 60.7%; in test [3], 68.8%; in test [4], 58.4%; in test [5], 38.5%; in test [6], 65.8%.
For the compound `COc1ccc(CC(=O)OCCCl)cc1OC`, the growth inhibition in test [1] was -17%; in test [2], -22.4%; in test [3] it was 3%; in test [4], -26.4%; in test [5], 44.1%; in test [6], -20.7%.
For `CCOc1ccc(/C=C2\N=C(c3ccccc3)OC2=O)cc1OC`, the growth inhibition is 8.5% in test [1]; 12.5% in test [2]; 4% in test [3]; 0.75% in test [4]; 5.85% in test [5]; 2.4% in test [6].
On to `OC(CNC1CCCCC1)(c1ccccc1)c1ccccc1`, for which the growth inhibition in test [1] is -11.2%; in test [2], -8.35%; in test [3], 13.9%; in test [4], 10.8%; in test [5], 30.2%; in test [6] it was -20.6%.
